Laboratory results as given in PubChem BioAssay AID1347420 (Sanford-Burnham Center for Chemical Genomics, 2020).
Screen size: about 1,300 compounds; about 980 (75%) were called active. Roughly 4% stayed inconclusive and do not appear here. Some of the results follow.

Molecular target: Sulfhydryl oxidase 1 (Homo sapiens) (UniProt O00391)
Experiment: QSOX1 enzyme inhibitors, primary screen, biochemical, HyperBlu H2O2 luminescence, HTS (AID 1347420); note: values above 100% were filed as inconclusive
Details: recombinant QSOX1, HyperBlu H2O2 luminescence; at 12.5 µM; stronger effect = higher value; active = any value above zero

Chain of Sulfhydryl oxidase 1 (Homo sapiens) (O00391 whole entry, looked up): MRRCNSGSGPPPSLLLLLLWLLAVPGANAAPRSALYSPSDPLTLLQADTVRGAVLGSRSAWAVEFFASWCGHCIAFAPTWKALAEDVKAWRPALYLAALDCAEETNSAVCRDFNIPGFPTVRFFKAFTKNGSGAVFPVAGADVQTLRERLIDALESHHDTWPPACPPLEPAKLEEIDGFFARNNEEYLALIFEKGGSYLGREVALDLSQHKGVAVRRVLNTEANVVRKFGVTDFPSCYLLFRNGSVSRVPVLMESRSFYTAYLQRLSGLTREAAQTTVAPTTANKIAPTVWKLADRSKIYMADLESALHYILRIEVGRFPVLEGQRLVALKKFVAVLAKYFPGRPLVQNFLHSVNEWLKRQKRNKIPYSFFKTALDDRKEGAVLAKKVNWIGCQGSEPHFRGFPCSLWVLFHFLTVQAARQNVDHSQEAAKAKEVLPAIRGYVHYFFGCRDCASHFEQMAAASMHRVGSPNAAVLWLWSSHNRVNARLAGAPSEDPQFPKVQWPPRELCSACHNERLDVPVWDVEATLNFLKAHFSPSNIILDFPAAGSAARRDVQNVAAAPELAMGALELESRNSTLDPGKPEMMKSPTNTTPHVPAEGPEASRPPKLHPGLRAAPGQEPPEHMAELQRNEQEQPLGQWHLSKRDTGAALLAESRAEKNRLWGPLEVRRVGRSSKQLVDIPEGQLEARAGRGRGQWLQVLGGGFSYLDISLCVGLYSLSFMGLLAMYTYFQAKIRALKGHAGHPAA

Which inhibition does the source give for `CC(C)(Sc1ccc(CCN(CCCCC2CCCCC2)C(=O)NC2CCCCC2)cc1)C(=O)O` here?
The inhibition was 3% (active).

How did the inhibition turn out when `CCOC(=O)c1ncn2c1CN(C)C(=O)c1cc(F)ccc1-2` was run?
The inhibition was 11.8% (active).

With `Cc1ccc(S(=O)(=O)N[C@@H](Cc2ccccc2)C(=O)CCl)cc1` as the compound, how does the inhibition read?
Its inhibition is 4% (active).

`COc1ccc2c(c1)c(CC(=O)O)c(C)n2Cc1ccc(Cl)cc1` was tested. Which inhibition did it give?
Its inhibition is 5.8% (active).

For `O=C(N[C@@H](Cc1ccccc1)C(=O)CCl)OCc1ccccc1`, which inhibition is on record?
The inhibition was 0.2% (active).

`CC1=C(/C=C/C(C)=C/C=C/C(C)=C\C(=O)O)C(C)(C)CCC1` was tested. Which inhibition did it give?
Its inhibition is 3.1% (active).

`Cc1nc2sccn2c(=O)c1CCN1CCC(=C(c2ccc(F)cc2)c2ccc(F)cc2)CC1` was tested. Which inhibition did it give?
Its inhibition is 7.1% (active).

Which inhibition does the source give for `NCCCC(N)(C(=O)O)C(F)F` (stereo not drawn) here?
Its inhibition is 4.1% (active).

Which inhibition does the source give for `CCOC(=O)[C@H](CCc1ccccc1)N[C@@H](C)C(=O)N1[C@H](C(=O)O)C[C@H]2CCCC[C@@H]21` here?
The inhibition was 12.1% (active).

Which inhibition does the source give for `Cc1cn[nH]c1` here?
The inhibition was -6.5% (inactive).

Which inhibition does the source give for `Brc1ccc([C@H]2CN3CCSC3=N2)cc1` here?
Its inhibition is 18.2% (active).

How did the inhibition turn out when `CC(=O)/C(C)=N/O` was run?
The inhibition was -16.7% (inactive).

How did the inhibition turn out when `NC(N)=NC(=O)c1nc(Cl)c(N)nc1N` was run?
The inhibition was 20.2% (active).

Which inhibition does the source give for `NC(=O)C(=O)O` here?
The inhibition was 11% (active).

With `O=c1[nH]cc(F)c(=O)[nH]1` as the compound, how does the inhibition read?
Its inhibition is 13.9% (active).

With `COc1ccccc1N1CCN(CCCCNC(=O)c2ccc3ccccc3c2)CC1` as the compound, how does the inhibition read?
The inhibition was 36.1% (active).

`CC1=C(/C=C/C(C)=C/C=C/C(C)=C/C(=O)O)C(C)(C)CCC1` was tested. Which inhibition did it give?
Its inhibition is 11.4% (active).

Which inhibition does the source give for `CNCCCC12CCC(c3ccccc31)c1ccccc12` here?
Its inhibition is 1.9% (active).

With `COC(=O)[C@@H]1[C@H]2C[C@H]3c4[nH]c5ccccc5c4CCN3C[C@@H]2CC[C@@H]1O` as the compound, how does the inhibition read?
Its inhibition is -38.2% (inactive).

For `CC(=O)CCCCn1c(=O)c2c(ncn2C)n(C)c1=O`, which inhibition is on record?
Its inhibition is 13.8% (active).

Which inhibition does the source give for `C[C@@H](CN1CCC(Cc2ccccc2)CC1)[C@@H](O)c1ccc(O)cc1` here?
Its inhibition is 3.7% (active).

For `CCc1ccc(/C=C2/SC(=S)NC2=O)cc1`, which inhibition is on record?
The inhibition was 69.4% (active).

`CCCCCCCC/C=C\CCCCCCCC(=O)NCc1ccc(O)c(OC)c1` was tested. Which inhibition did it give?
Its inhibition is 8% (active).

Which inhibition does the source give for `CNC(=O)c1cc2c(cn1)[nH]c1ccccc12` here?
Its inhibition is 4.2% (active).

Which inhibition does the source give for `CCC(C)N(C)C(=O)c1cc2ccccc2c(-c2ccccc2Cl)n1` (stereo not drawn) here?
The inhibition was 14% (active).

Which inhibition does the source give for `CC(N=C(NC#N)Nc1ccncc1)C(C)(C)C` (stereo not drawn) here?
The inhibition was -10.9% (inactive).

How did the inhibition turn out when `CN(C)[C@@H]1C(=O)C(C(N)=O)=C(O)[C@@]2(O)C(=O)C3=C(O)c4c(O)ccc(Cl)c4[C@@H](O)[C@H]3C[C@@H]12` was run?
Its inhibition is 49.5% (active).

How did the inhibition turn out when `C[C@]12CCC(=O)C=C1CC[C@@H]1[C@@H]2CC[C@@]2(C)[C@H]1CC[C@]2(O)C(=O)CO` was run?
Its inhibition is -11% (inactive).

`COC(=O)C1=C(C)NC(C)=C([N+](=O)[O-])C1c1ccccc1C(F)(F)F` (stereo not drawn) was tested. Which inhibition did it give?
The inhibition was 59.9% (active).

Which inhibition does the source give for `O=C(O)C1=CCCNC1` here?
Its inhibition is 5.6% (active).

`COc1cc(N)c(Cl)cc1C(=O)OCCN1CCCCC1` was tested. Which inhibition did it give?
Its inhibition is -7.9% (inactive).

For `Cn1c(=O)c2c(ncn2C)n(C)c1=O`, which inhibition is on record?
The inhibition was -2% (inactive).

Which inhibition does the source give for `Nc1nc(N)c(N=O)c(OCC2CCCCC2)n1` here?
Its inhibition is 29.8% (active).

For `CC(CCc1ccc(O)cc1)NCCc1ccc(O)c(O)c1` (stereo not drawn), which inhibition is on record?
Its inhibition is 83.4% (active).

How did the inhibition turn out when `CCCCCCCCCCCCCCCCCCNC(=O)OCC(COP(=O)([O-])OCC[n+]1ccsc1)OC` (stereo not drawn) was run?
The inhibition was 10.6% (active).

`CN(C)CCOC(c1ccccc1)c1ccccc1` was tested. Which inhibition did it give?
Its inhibition is 15.9% (active).

With `CN(CC[C@@H](Oc1ccc(C(F)(F)F)cc1)c1ccccc1)CC(=O)O` as the compound, how does the inhibition read?
The inhibition was 21.6% (active).

For `NCCSSCCN`, which inhibition is on record?
The inhibition was 47.5% (active).

For `O=c1cc(O)cc(/C=C/c2ccc(O)c(O)c2)o1`, which inhibition is on record?
Its inhibition is 84.2% (active).

Which inhibition does the source give for `CC(C)NCC(O)COc1cccc2[nH]ccc12` (stereo not drawn) here?
The inhibition was 8% (active).

How did the inhibition turn out when `Cn1cc(C(=O)OCC2CCN(CCNS(C)(=O)=O)CC2)c2ccccc21` was run?
The inhibition was -1% (inactive).

For `C[C@H]1CC2C3CCC4=CC(=O)C=C[C@]4(C)[C@@]3(Cl)[C@@H](O)C[C@]2(C)[C@@]1(O)C(=O)CO` (stereo partly drawn), which inhibition is on record?
Its inhibition is -10.3% (inactive).

Which inhibition does the source give for `CC1=C(C(=O)O)N2C(=O)[C@@H](NC(=O)C(N)c3ccccc3)[C@H]2SC1` (stereo partly drawn) here?
Its inhibition is 37.1% (active).

How did the inhibition turn out when `CC(C)CC(NP(=O)(O)O[C@@H]1O[C@@H](C)[C@H](O)[C@@H](O)[C@H]1O)C(=O)NC(Cc1c[nH]c2ccccc12)C(=O)O` (stereo partly drawn) was run?
Its inhibition is 59.4% (active).

With `CC1(C)CCC(NC(=O)[C@@H](N)CCC(=O)O)CC1` as the compound, how does the inhibition read?
Its inhibition is 8.5% (active).

For `C#CCN(C)Cc1ccccc1`, which inhibition is on record?
The inhibition was -4.3% (inactive).

Which inhibition does the source give for `c1ccc2c(c1)CCC[C@H]2Nc1nc2ccccc2[nH]1` here?
Its inhibition is 61.9% (active).

For `[N-]=[N+]=Nc1ccc(C(=O)CSC[C@H](NC(=O)CC[C@H](N)C(=O)O)C(=O)NCC(=O)O)cc1`, which inhibition is on record?
The inhibition was 19.5% (active).

Which inhibition does the source give for `CN(C)S(=O)(=O)c1ccc2c(c1)/C(=C/c1cc3c([nH]1)CCCC3)C(=O)N2` here?
The inhibition was 52.1% (active).

For `COc1ccccc1N1CCN(CCN(C(=O)C2CCCCC2)c2ccccn2)CC1`, which inhibition is on record?
The inhibition was 40.4% (active).

`CC(C)(C)[C@]1(O)CCN2C[C@H]3c4ccccc4CCc4cccc(c43)[C@@H]2C1` was tested. Which inhibition did it give?
Its inhibition is -3.5% (inactive).

Which inhibition does the source give for `OC(CN1CCN(c2cccc(Cl)c2)CC1)C(c1ccccc1)c1ccccc1` (stereo not drawn) here?
Its inhibition is 17.3% (active).

For `Nc1ncnc2c1c(-c1ccc(Oc3ccccc3)cc1)cn2C1CCCC1`, which inhibition is on record?
The inhibition was 7.6% (active).

Which inhibition does the source give for `C[C@](N)(Cc1ccc(O)c(O)c1)C(=O)O` here?
Its inhibition is 36.6% (active).

Which inhibition does the source give for `Cn1ccc2cc3c(cc21)CCN3C(=O)Nc1cccnc1` here?
Its inhibition is -4.6% (inactive).

With `N[C@@H]1CONC1=O` as the compound, how does the inhibition read?
Its inhibition is -0.9% (inactive).

`CNC(=O)[C@H]1O[C@@H](n2cnc3c(NCc4cccc(I)c4)ncnc32)C(O)[C@H]1O` (stereo partly drawn) was tested. Which inhibition did it give?
Its inhibition is 14% (active).

With `NC(CO)C(=O)NNCc1ccc(O)c(O)c1O` (stereo not drawn) as the compound, how does the inhibition read?
The inhibition was 24.2% (active).

With `Oc1cc(O)c2c(c1)O[C@H](c1ccc(O)c(O)c1)[C@@H](O)C2` as the compound, how does the inhibition read?
The inhibition was 72.1% (active).

For `c1ccc2nc(C3=NCCN3)ccc2c1`, which inhibition is on record?
The inhibition was -4.5% (inactive).

How did the inhibition turn out when `O=C(C1CCCCC1)N1CC(=O)N2CCc3ccccc3C2C1` (stereo not drawn) was run?
Its inhibition is 8% (active).

`CCN1C(=O)C=CC1=O` was tested. Which inhibition did it give?
Its inhibition is 12.3% (active).

How did the inhibition turn out when `O=C(CCNNC(=O)c1ccncc1)NCc1ccccc1` was run?
The inhibition was 0.1% (active).

`COc1ccc(/C=C2\COc3ccc(C)cc3C2=O)cc1O` was tested. Which inhibition did it give?
Its inhibition is 75.9% (active).

How did the inhibition turn out when `CCCCCCCCCC[Si](C)(C)CCC(=O)NC(Cc1ccc(C)cc1)c1ccccc1` (stereo not drawn) was run?
The inhibition was 19.6% (active).

With `O=C1NC(=O)/C(=C/c2ccc3c(c2)OC(F)(F)O3)S1` as the compound, how does the inhibition read?
The inhibition was 21.2% (active).

With `Clc1nccc2c1ccc1ccccc12` as the compound, how does the inhibition read?
Its inhibition is 5.5% (active).

`CC[C@H]1CN2CCc3cc(OC)c(OC)cc3[C@@H]2C[C@@H]1C[C@H]1NCCc2cc(OC)c(OC)cc21` was tested. Which inhibition did it give?
Its inhibition is 13% (active).
